HIF-2a block = HIF-2a reporter inhibitors, primary screen, luminescence, 786-0 RCC cells. 786-0 RCC cells HIF-2a reporter, luciferase luminescence, overnight. actives 0.72% (n = 360,000). inhibition, % at 18.8 µM;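 active = inhibition of the luminescence signal of 40% or more relative to plate controls, in a single-dose primary screen at 18.75 µM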
Peg3 prom inh = Peg3 promoter-driven luciferase inhibitors, primary screen, cell-based, HeLa, luciferase luminescence; actives 1.7% (n = 360,000); inhibition, % at 20 µM; HeLa PEG-Prom luciferase reporter, overnight;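 active = inhibition of at least 50% at 20 µM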
EBV LMP1 NFkB = EBV LMP1-driven NF-kappaB luciferase reporter inhibitors, primary screen, cell-based, luminescence, single point | actives 0.69% (n = 350,000) | LMP1-induced NF-kappaB luciferase reporter cells | inhibition, % at 12.5 µM; in the data active = inhibition above about 41%; inconclusive = no clear call, values can overlap the other calls
TRPM1 prom inh = inhibitors of MITF-dependent TRPM1 promoter reporter, primary screen, cell-based, SK-MEL-5, single point, luciferase; SK-MEL-5 TRPM1 promoter luciferase, 24 h; inhibition, % at 12.5 µM; AID 488899, 2010; actives 0.83% (n = 330,000);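 active = mean inhibition across replicates of 60% or more, whatever share of single replicates reaches that level; inconclusive = some that reach 60%, reason not given; inactive = mean inhibition across replicates below 60%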
Shn3 inh set2 = reduction of Shn3 3'UTR firefly luciferase signal, primary screen, Schnurri-3 inhibitor project, cell-based, Clone20 osteoblasts, set 2; inhibition, % at 12.5 µM; Clone20 osteoblast Shn3 3'UTR firefly luciferase, 24 h; actives 0.52% (n = 360,000);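 active = mean inhibition of at least 75% with every replicate also reaching 75%; inconclusive = mean inhibition at least 75% but some replicate below; inactive = mean inhibition below 75%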
PAX8 reporter = inhibitors of PAX8-driven TPO luciferase reporter, primary screen, RMG-I cells, single concentration; SteadyGlo, 24 h; inhibition, % at 12.6 µM; actives 1.2% (n = 360,000);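 active = mean replicate inhibition at least 60% with every replicate also reaching 60%; inconclusive = only one of the two criteria is met; inactive = mean below 60% and not all replicates reaching 60%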;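 note: luciferase light reporting Pax8 driven TPO promoter activity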
Large screens that a line does not name were inactive. In the library only some 2.8% were active in any assay of this set; here they are far more common.

COc1ccc(-c2oc3ccc(N4CCOCC4)cc3c2C#CCO)cc1	Peg3 prom inh 83
NC(=O)[C@@H]1CCCN1C(=O)[C@H]1O[C@@H](n2ccc(N)nc2=O)[C@H](O)[C@@H]1O	none (no result: HIF-2a block, Peg3 prom inh, EBV LMP1 NFkB, TRPM1 prom inh, Shn3 inh set2)
C[C@H](CO)N1C[C@H](C)[C@@H](CN(C)C(=O)Nc2ccc(C(F)(F)F)cc2)OCCCC[C@H](C)Oc2ccc(NS(=O)(=O)c3ccc(Cl)cc3)cc2C1=O	PAX8 reporter 69.3 (no result: HIF-2a block, Peg3 prom inh, EBV LMP1 NFkB, TRPM1 prom inh, Shn3 inh set2)
CC[C@]1(C(=O)OC)[C@H]2C(=O)N(Cc3ccccc3)C(=O)[C@H]2[C@H]2CN=C(SCc3ccc(C(=O)OC)cc3)N21	none
O=C(C[C@@H]1C[C@@H]2c3cc(NC(=O)Nc4ccc(F)cc4)ccc3O[C@@H]2[C@@H](CO)O1)NC1CCCCC1	none (no result: HIF-2a block, Peg3 prom inh, EBV LMP1 NFkB, TRPM1 prom inh, Shn3 inh set2)
CN1CCCC(CN2c3ccccc3Sc3ccccc32)C1 (stereo not given)	none
CC1CCCC(NC(=O)COC(=O)CCC(=O)c2cccs2)C1C (stereo not given)	EBV LMP1 NFkB 57
C=CCN1C(=O)[C@]2(O[C@H](CCO)[C@@H]([Si](C)(C)c3ccc(OC)cc3)[C@@H]2C)c2ccccc21	PAX8 reporter 94 (no result: HIF-2a block, Peg3 prom inh, EBV LMP1 NFkB, TRPM1 prom inh, Shn3 inh set2)
Cc1ccccc1-c1nc(CN2CCC(C(=O)NCCCN3CCCC(C)C3)CC2)c(C)o1 (stereo not given)	TRPM1 prom inh 93.7
CC(C)(C)OC(=O)[C@H](Cc1ccccc1)NC(=O)c1nc[nH]c1C(=O)N[C@@H](CCCCN)C(=O)OC(C)(C)C	Peg3 prom inh 103
CCNC(=O)C[C@@H]1CC[C@@H]2[C@H](COC[C@@H](O)CN2Cc2ccccc2F)O1	none (no result: HIF-2a block, Peg3 prom inh, EBV LMP1 NFkB, TRPM1 prom inh, Shn3 inh set2)
O=C(Nc1cccc(S(=O)(=O)Nc2ccc(Cl)cc2)c1)c1ccc(Cl)nc1	Shn3 inh set2 91
O=C(C=P(c1ccccc1)(c1ccccc1)c1ccccc1)c1ccccc1-c1ccccc1C(=O)C=P(c1ccccc1)(c1ccccc1)c1ccccc1	HIF-2a block 95, Peg3 prom inh 99, TRPM1 prom inh 82, PAX8 reporter 114
O=S(=O)(Nc1cc(Sc2cccc3cccnc23)c(O)c2ccccc12)c1ccccc1	PAX8 reporter 105 (no result: HIF-2a block, Peg3 prom inh, EBV LMP1 NFkB, TRPM1 prom inh, Shn3 inh set2)
CCc1ccc(S(=O)(=O)/N=C2\C=C(Nc3ccc(C(=O)O)cc3)C(=O)c3ccccc32)cc1	PAX8 reporter 93
Cc1cccc(S(=O)(=O)N(C)C[C@@H]2OCc3cnnn3CCCC(=O)N([C@@H](C)CO)C[C@H]2C)c1	none (no result: HIF-2a block, Peg3 prom inh, EBV LMP1 NFkB, TRPM1 prom inh, Shn3 inh set2)
COc1ccc(/C=N/NC(=O)c2cccc(C(=O)N/N=C/c3ccc(OC)c(OC)c3)n2)cc1OC	none (no result: EBV LMP1 NFkB)
CN=C1SC(CC(=O)Nc2ccc(F)cc2F)C(=O)N1/N=C/c1ccc(OC(F)F)c(OC)c1 (stereo not given)	Shn3 inh set2 83
CCCNC(=O)C[C@@H]1C[C@@H]2c3cc(NC(=O)C4CCC4)ccc3O[C@@H]2[C@@H](CO)O1	none (no result: HIF-2a block, Peg3 prom inh, EBV LMP1 NFkB, TRPM1 prom inh, Shn3 inh set2)
CNC(=S)N1N=C(c2cccs2)CC1c1ccc(F)cc1 (stereo not given)	EBV LMP1 NFkB 50
O=C(N[C@H]1CC[C@H](CCNS(=O)(=O)Cc2ccccc2)O[C@H]1CO)c1ccccc1F	none (no result: HIF-2a block, Peg3 prom inh, EBV LMP1 NFkB, TRPM1 prom inh, Shn3 inh set2)
CCOC(=O)c1cnc(-n2nc(C)cc2C)nc1NNc1nc(-c2ccccc2)cc(-c2ccccc2)n1	EBV LMP1 NFkB 75.5, TRPM1 prom inh 61.7, Shn3 inh set2 92.4 (no result: PAX8 reporter)
CCOC(=O)c1ccc(NC(=O)c2nc[nH]c2C(=O)NCCNC(=O)c2[nH]cnc2C(=O)Nc2ccc(C(=O)OCC)cc2)cc1	Peg3 prom inh 91, TRPM1 prom inh 100, Shn3 inh set2 88
CC(C)(C)OC(=O)NCc1ccc(CNC(=O)c2[nH]cnc2C(=O)NCC(=O)OCc2ccccc2)cc1	Peg3 prom inh 52
COc1ccc(NC(=O)N(C)C[C@H]2OCCCC[C@@H](C)Oc3ccc(NC(=O)NC(C)C)cc3C(=O)N([C@H](C)CO)C[C@@H]2C)cc1	none (no result: HIF-2a block, Peg3 prom inh, EBV LMP1 NFkB, TRPM1 prom inh, Shn3 inh set2)
O=C(N[C@H]1CC[C@@H](CCNS(=O)(=O)c2ccc(F)cc2)O[C@@H]1CO)C1CC1	none (no result: HIF-2a block, Peg3 prom inh, EBV LMP1 NFkB, TRPM1 prom inh, Shn3 inh set2)
CN(C)CC(=O)N1CC[C@@H]2[C@H]1c1cc(-c3ccccc3F)ccc1N(C)[C@@H]2CO	none (no result: HIF-2a block, Peg3 prom inh, EBV LMP1 NFkB, TRPM1 prom inh, Shn3 inh set2)
C[C@@H]1CCCCO[C@@H](CN(C)C(=O)Nc2ccc(C(F)(F)F)cc2)[C@H](C)CN([C@@H](C)CO)C(=O)c2cc(NS(=O)(=O)c3ccc(Cl)cc3)ccc2O1	PAX8 reporter 69.0 (no result: HIF-2a block, Peg3 prom inh, EBV LMP1 NFkB, TRPM1 prom inh, Shn3 inh set2)
COc1cccc(Oc2nnnn2-c2ccccc2)c1	none (no result: PAX8 reporter)
CC1CCCN(c2ncnc3c2cnn3-c2ccccc2)C1 (stereo not given)	none
CCCc1cc(=O)n2[nH]cc(-c3ccc(Cl)cc3)c2n1	Peg3 prom inh 57, EBV LMP1 NFkB 44
Cc1noc(C)c1NC(=O)N(C)C[C@@H]1OCCCC[C@@H](C)Oc2ccc(NS(=O)(=O)c3ccc(Cl)cc3)cc2C(=O)N([C@@H](C)CO)C[C@H]1C	none (no result: HIF-2a block, Peg3 prom inh, EBV LMP1 NFkB, TRPM1 prom inh, Shn3 inh set2)
CCN(CC)CCNc1ccc(CO)c2oc3cc(Cl)ccc3c(=O)c12	Peg3 prom inh 101 (no result: TRPM1 prom inh)
Cc1ccc(S(=O)(=O)N2CCOCC2)cc1NC(=O)c1cc2ccccc2oc1=O	none
O=C(Nc1ncc(Br)s1)C(Cc1ccccc1)n1cccc1 (stereo not given)	EBV LMP1 NFkB 91
CCOC(=O)c1cnc(-n2nc(C)cc2C)nc1Nc1ccc(C)cc1	none (no result: PAX8 reporter)
CC1CCCN(CCCNC(=O)c2cc3c(Cl)nc4ccccc4c3s2)C1 (stereo not given)	Peg3 prom inh 92
CC(C)NC(=O)Nc1ccc2c(c1)CC(=O)N([C@H](C)CO)C[C@@H](C)[C@H](CN(C)S(=O)(=O)c1ccc(Cl)cc1)O2	none (no result: HIF-2a block, Peg3 prom inh, EBV LMP1 NFkB, TRPM1 prom inh, Shn3 inh set2)
OC1CC2CCC(C1)N2CCCN1c2ccccc2Sc2ccc(Cl)cc21 (stereo not given)	Peg3 prom inh 105, TRPM1 prom inh 91

Screens (PubChem BioAssay)
